Compound activity: PubChem, several laboratories
Compounds with a hit are over-represented: about 3.5% of the library has one in this group of screens.
BH1578 lux ind: quorum light induction in luxS cqsA deficient V. cholerae; V. cholerae BH1578 lux reporter, luminescence, 6 h; activation, % at 18.7 µM; 350,000 compounds, 0.16% hits; in the data active means activation mostly above about 9.7%, no sharp cut-off; inconclusive means no clear call, values can overlap the other calls; inactive means mostly below about 3.7%
BoNT F protease: inhibitors of Botulinum neurotoxin F light chain protease; Multiplex microsphere protease cleavage assay, flow cytometry; inhibition, % at 10 µM; 360,000 compounds, 0.22% hits; in the data active means inhibition above about 35%, passing the limit was not always enough; inconclusive means no clear call, values can overlap the other calls; further: plate controls were buffer without enzyme for full effect and enzyme alone for no effect
Autofluor counter: counter-screen for toxin protease inhibitors: compound fluorescence; compound autofluorescence counterscreen, microsphere flow cytometry; hits give high values; fluorescence intensity (concentration not given with the values); 360,000 compounds, 3.1% hits; in the data active means fluorescence intensity above about 16000; inconclusive means no clear call, values can overlap the other calls
BoNT A protease: inhibitors of Botulinum neurotoxin A light chain protease. multiplex microsphere protease substrate cleavage, flow cytometry. inhibition, % at 10 µM. 360,000 compounds, 0.17% hits; further: plate controls were buffer without enzyme for full effect and enzyme alone for no effect
Anthrax LF inh2: blocks Bacillus anthracis lethal factor protease | P15917 | multiplex microsphere protease cleavage assay, LF | inhibition, % at 10 µM | 360,000 compounds, 0.12% hits | AID 588501; further: plate controls were buffer without enzyme for full effect and enzyme alone for no effect
Target sequence (P15917 whole entry, looked up): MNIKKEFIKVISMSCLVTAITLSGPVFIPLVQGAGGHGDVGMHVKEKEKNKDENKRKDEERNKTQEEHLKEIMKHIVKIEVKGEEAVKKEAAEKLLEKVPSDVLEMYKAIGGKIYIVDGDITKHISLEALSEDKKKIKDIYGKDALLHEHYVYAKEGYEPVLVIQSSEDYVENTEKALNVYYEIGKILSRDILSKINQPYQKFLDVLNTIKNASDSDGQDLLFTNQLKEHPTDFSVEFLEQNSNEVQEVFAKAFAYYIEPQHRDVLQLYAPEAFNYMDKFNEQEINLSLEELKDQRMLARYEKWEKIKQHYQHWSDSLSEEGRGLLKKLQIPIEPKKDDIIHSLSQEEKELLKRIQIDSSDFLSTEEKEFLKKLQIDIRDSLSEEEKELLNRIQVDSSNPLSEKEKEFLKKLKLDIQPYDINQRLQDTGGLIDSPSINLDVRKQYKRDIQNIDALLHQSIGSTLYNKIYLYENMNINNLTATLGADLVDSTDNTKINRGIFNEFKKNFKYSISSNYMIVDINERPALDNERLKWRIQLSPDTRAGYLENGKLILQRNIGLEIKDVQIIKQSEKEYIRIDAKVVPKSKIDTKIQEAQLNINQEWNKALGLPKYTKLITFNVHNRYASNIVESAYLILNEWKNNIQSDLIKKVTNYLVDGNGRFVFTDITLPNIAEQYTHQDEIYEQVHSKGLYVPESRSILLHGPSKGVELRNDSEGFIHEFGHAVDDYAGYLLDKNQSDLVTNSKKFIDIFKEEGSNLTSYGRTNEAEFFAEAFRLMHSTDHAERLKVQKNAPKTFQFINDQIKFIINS
* hit, by the source's call; i = inactive; ? = inconclusive. Unless noted, no stated cut-off is given here; in the data, active means inhibition above about 30%; inconclusive means no clear call, values can overlap the other calls; inactive means below that.

SMILES	BH1578 lux ind	BoNT F protease	Autofluor counter	BoNT A protease	Anthrax LF inh2
COc1ccc(-c2cc3ccccc3n2CC(O)CN2CCC(C)CC2)cc1 (configuration not stated)	0	-17	5208	1	-6
CCN(CC)C(=O)CSc1nnc(-c2ccccc2)n1-c1ccccc1	1	-3	4741	0	-3
Cc1ccc2c(c1)CCCN2C(=O)c1ccoc1C	i	1	21940*	1	-2
N#CCSc1nc2ccccc2c(=O)n1CC1CCCC1	-1	-6	3226	0	1
COc1ccc2[nH]c(C(=O)NCc3ccccc3)c(C)c2c1	-1	5	3404	3	5
Cc1ccc2nc(CSc3nnc(-c4ccco4)n3-c3ccccc3)cc(=O)n2c1	i	1	22931*	0	-1
O=C(/C=C/c1ccccc1)NCc1ccco1	0	3	4277	1	-9
CCOC(=O)C1CCN(Cc2ccc(F)c(F)c2)CC1	i	10	9144	2	3
O=S(=O)(c1ccc(-c2csc(-c3cccnc3)n2)cc1)N1CCCC1	0	2	9290	0	-8
Cc1ccc(C)c(N2CCN(C(=O)CCCn3c(=S)[nH]c4cc5c(cc4c3=O)OCO5)CC2)c1	i	-8	17273*	-3	0
Cc1cc(NS(=O)(=O)c2ccc(NC(=O)c3ccco3)cc2)nc(C)n1	-3	-9	21969*	-4	-1
Cc1ccc(CN2CCCN(C)CC2)c(C)c1	i	17	3479	1	-9
COc1cccc(C2NC(=O)c3ccccc3O2)c1OC (configuration not stated)	i	3	18893*	?	-13
O=C1CCCN1CN(C(=O)c1ccc2c(c1)OCO2)c1ccc(F)cc1	i	-7	21432*	?	-3
COc1cc(/C=C2/SC(=S)N(Cc3ccccc3)C2=O)ccc1O	i	22	3622	30*	15
CN1CC2(C(=O)c3ccccc3)CN(C)CC(C(=O)c3ccccc3)(C1)C2	i	2	20389*	?	-1
C(=N\N(c1ccccc1)c1ccccc1)/c1ccc(N2CCOCC2)s1	0	-6	2493	0	-4
Cc1ccc(C)c(N2CCN(C(=O)c3cc4ccccc4oc3=O)CC2)c1	0	2	5804	-1	0
CC1(NC(=O)c2cccc(S(=O)(=O)N3CCN(c4ccc(F)cc4)CC3)c2)CCS(=O)(=O)C1 (configuration not stated)	i	-3	6515	-1	0
NNC(=O)C=C1CCN(c2ncc(C(F)(F)F)cc2Cl)CC1	i	2	20786*	2	-8
CCOC(=O)Cc1csc(NC(=O)c2cccc(OC)c2)n1	i	?	2549	0	-4
CCOC(=O)N=S(N)(=O)c1ccccc1 (configuration not stated)	0	2	20787*	0	0
COc1ccc(C)cc1NC(=O)c1ccoc1C	5	0	2987	0	2
CC(=O)c1cccc(NC(=O)CSCc2ccccc2)c1	3	-3	16402*	0	0
CCC(C)c1ccc(O)c(N)c1 (configuration not stated)	-14	-3	16286*	0	-3
CCOC(=O)CN(Cc1ccccc1)S(=O)(=O)c1ccc(NC(C)=O)cc1	0	-4	21423*	-4	0
CSc1ccccc1NC(=O)Nc1cccc(F)c1	0	-2	2526	0	1
Cc1nnc(SC(C)C(=O)Nc2ccc(S(=O)(=O)N3CCCCCC3)cc2)s1 (configuration not stated)	i	-1	22908*	0	-2
Cc1cccc(C)c1NC(=O)Cn1nnc(-c2ccc(N3CCOCC3)cc2)n1	-1	-3	20925*	-2	-2
